Screens from PubChem BioAssay.
rCAG binder – binders of r(CAG) RNA repeats, primary screen, biochemical, fluorescence | inhibition, % at 3 µM | r(CAG) RNA repeat, TO-PRO-1 dye displacement fluorescence | hit rate 1.3% among 370,000;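 active = inhibition above the plate cutoff, the mean of all test compounds on that plate plus 3 SD, cut at about 35% in these data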;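 also: 0% = DMSO alone and 100% = 100 µM mitoxantrone as full dye displacement; higher means more dye released from RNA so lower well fluorescence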
MPTP block – mitochondrial permeability transition pore inhibitors, primary screen, biochemical, isolated mouse mitochondria, absorbance; Ca2+ swelling absorbance, 30 min; inhibition, % at 10 µM; hit rate 1.4% among 360,000;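 active = inhibition of 50% or more, scaled per plate between neutral and stimulator controls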;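 also: 0% = DMSO wells given calcium and 100% = 1 mM EGTA wells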
ADAM17 inh – ADAM17 inhibitors, primary screen, biochemical, QFRET | inhibition, % at 6.95 µM | recombinant ADAM17, EDANS/DABCYL FRET peptide cleavage | Disintegrin and metalloproteinase domain-containing protein 17 (Homo sapiens), P78536 | hit rate 0.83% among 370,000;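 active = inhibition above the mean of compounds lying between control limits plus 3 SD, set per campaign, cut at about 8.5% in these data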;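 also: 0% = DMSO-only wells as the low control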
Target sequence (P78536 215-824 limits assumed): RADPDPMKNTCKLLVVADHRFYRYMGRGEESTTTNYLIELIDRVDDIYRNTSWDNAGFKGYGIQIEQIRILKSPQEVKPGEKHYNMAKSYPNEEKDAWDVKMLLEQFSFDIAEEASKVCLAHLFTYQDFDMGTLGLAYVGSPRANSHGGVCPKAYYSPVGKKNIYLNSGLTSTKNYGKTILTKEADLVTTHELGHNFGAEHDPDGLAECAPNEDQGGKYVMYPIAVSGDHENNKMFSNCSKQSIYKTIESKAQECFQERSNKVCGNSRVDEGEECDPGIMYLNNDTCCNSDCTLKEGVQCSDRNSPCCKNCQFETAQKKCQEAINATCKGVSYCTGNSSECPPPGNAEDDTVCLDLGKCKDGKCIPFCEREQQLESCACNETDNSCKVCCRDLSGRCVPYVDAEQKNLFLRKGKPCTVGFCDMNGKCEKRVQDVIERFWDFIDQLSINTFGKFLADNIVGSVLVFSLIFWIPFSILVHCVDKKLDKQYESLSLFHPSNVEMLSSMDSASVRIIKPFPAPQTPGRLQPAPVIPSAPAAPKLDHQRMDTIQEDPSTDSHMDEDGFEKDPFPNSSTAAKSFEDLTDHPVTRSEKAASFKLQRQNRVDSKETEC
DSG3 Ab inh – inhibitors of pemphigus antibody binding to DSG3, primary screen, biochemical, bead-based, flow cytometry, scFv-GFP | hit rate 0.48% among 310,000 | binding (percent of control), % at 10 µM | DSG3-coupled beads, scFv-anti-DSG3-GFP binding; stronger effect = lower value | AID 588358, 2011 | Desmoglein-3 (Homo sapiens), P32926;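 active = binding more than 3 SD below its plate's average and above zero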
KLK7 zymogen act – proKLK7 zymogen activators, primary screen, biochemical, fluorescence intensity; purified proKLK7, EDANS-DABCYL substrate fluorescence; 100% is mature enzyme control, 0% vehicle; hit rate 0.9% among 370,000; activation, % at 7 µM;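 active = activation above the mean of all tested compounds plus 3 SD, computed per campaign excluding outliers beyond control limits, cut at about 13% in these data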
ADAM10 inh – human ADAM10 inhibitors, primary screen, biochemical, QFRET, HTS; recombinant ADAM10, EDANS/DABCYL FRET peptide cleavage, 3 h; inhibition, % at 7 µM; hit rate 0.62% among 370,000;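 active = inhibition above a per-campaign cutoff equal to the mean of compounds falling between control-based bounds plus 3 SD, cut at about 20% in these data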;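 also: 0% = DMSO wells while the 100% control is not disclosed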
Rh123 counter – fluorescence retest of MPTP screen hits in isolated mitochondria, single concentration; shares compounds with MPTP block; membrane potential, Rhodamine 123 fluorescence; inhibition, % at 10 µM; hit rate 78% among 5,000; AID 624504, 2012; in the data active = inhibition above about 22%;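 also: 0% = DMSO vehicle and 100% = positive control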
Starred values were filed as active, the others as inactive; ? = inconclusive; . = not tested or not shown. Compounds with a hit are over-represented: about 4.7% of the library has one in this group of screens.

SMILES | rCAG binder | MPTP block | ADAM17 inh | DSG3 Ab inh | KLK7 zymogen act | ADAM10 inh | Rh123 counter
Oc1c(Cl)cc(Cl)cc1C1=NNC(c2ccc(Cl)cc2)C1 (centres undefined) | . | 68* | . | 105 | . | . | 30*
CCc1ccc(CN2CCCC(C(=O)N3CCCCC3)C2)cc1 (centres undefined) | -6 | 0 | -1 | 103 | 0 | -8 | .
Cc1cc(Oc2cccc3c2S(=O)(=O)N([C@H](C)c2ccccc2)C[C@@H](COCc2ccccc2)O3)cc(C)c1C | 3 | . | -4 | . | 0 | -12 | .
CCCSc1nc(O)c(C2OC(=O)c3c2ccc(OC)c3OC)c(=O)n1C (centres undefined) | 10 | 0 | -1 | 103 | 0 | -1 | .
COC(=O)[C@]12C[C@H](CC(=O)NCCCN3CCCC3=O)C(=O)N(CCC3=CCCCC3)C1=C[C@H](COCc1ccccc1)O[C@@H]2C | 1 | . | 2 | . | 1 | 8 | .
O=c1cc(N2CCN(c3ccnc4cc(Cl)ccc34)CC2)[nH]c(=O)n1C1CCCCC1 | . | . | -1 | . | . | -1 | .
CCc1c(-c2ccc(F)cc2F)ncn1CCc1ccccc1OC | 0 | . | 1 | . | 1 | 7 | .
O=C1CCC[C@H]2CC3(CC[C@]24CCCN14)OCCO3 | . | . | -5 | . | . | -4 | .
Cc1cccc(CCNC(=O)CSc2nc3c([nH]2)c(=O)n(C)c(=O)n3C)c1 | 1 | . | -4 | . | 0 | -9 | .
N#CCCn1nc(-c2ccc(Br)cc2)cc1Nc1ccccc1NC(=O)C(F)(F)F | 9 | 95* | 5 | 100 | 0 | 13 | 84*
Cc1cc(=O)oc2cc(OCc3c(F)cccc3Cl)ccc12 | 3 | . | -5 | . | 0 | -16 | .
CCOc1cc(N2CCOCC2)c(OCC)cc1NC(=O)COC(=O)c1ccccc1OC(F)F | 1 | 3 | 1 | ? | 0 | 10 | .
O=S(=O)(Nc1nc2ccccc2s1)c1cnc(Cl)c(Br)c1 | 11 | 90* | -4 | 90 | 0 | 1 | 85*
COc1ccc(NC(=O)CS(=O)c2cccc(C(F)(F)F)c2)cc1 (centres undefined) | -2 | 0 | -1 | 101 | 0 | -12 | .
O=C(NCc1ccncc1)c1ccc(Oc2ccccc2)cc1 | 0 | 76* | -1 | 108 | 0 | 2 | 39*
Cc1nc(Cl)c(C(=O)NC(=O)Nc2cccc(C(F)(F)F)c2)c(C)c1[N+](=O)[O-] | -1 | 97* | -2 | 117 | 0 | -2 | 89*
COc1cc(OC)c2c(=O)cc(-c3ccccc3)oc2c1 | 1 | 2 | -78 | . | 7 | -270 | .
COC(=O)c1cc2c(=O)c3ccccc3oc2nc1/C=C/N(C)C | 25 | 1 | -102 | 117 | -4 | -210 | .
COc1ccc(-c2nc3ncccc3n2O)cc1 | 4 | 0 | -10 | 99 | 0 | -12 | .
CCn1c(O)c(/C=C2\C=Nc3ccccc32)sc1=Nc1ccccc1 | 7 | 53* | 1 | 98 | 1 | -1 | 59*
O=C(Nc1cccc(C(F)(F)F)c1)n1cc(-c2ccccn2)c(N2CCOCC2)n1 | -1 | 86* | 2 | 107 | 0 | 1 | 96*
C=CCn1c(SCC(=O)c2cccs2)nc2sc(CC)cc2c1=O | -2 | 91* | 1 | 76 | 0 | -3 | 77*
C[C@@H]1Cn2cnc(C(=O)N3CCN(C(=O)OC(C)(C)C)CC3)c2C(=O)N1 | -1 | . | 1 | . | 0 | -6 | .
COc1ccccc1CC1(C)C(=O)Nc2c(Cl)cccc21 (centres undefined) | 1 | -1 | -7 | . | 0 | -6 | .
CC(C)NC(NC(=O)/C=C/c1ccccc1)C(Cl)(Cl)Cl (centres undefined) | -2 | -1 | 0 | 92 | 0 | -7 | .
SMILES | rCAG binder | MPTP block | ADAM17 inh | DSG3 Ab inh | KLK7 zymogen act | ADAM10 inh | Rh123 counter
O=C(NNc1cc(C(F)(F)F)nc2ccccc12)Nc1cccc(Cl)c1 | 8 | 67* | 5 | 102 | 0 | 9 | 70*
CCN1C(=O)N(C(C)=O)[C@@H]2C[C@H](C(=O)N3CCCC3)[C@H](C)[C@H](c3ccccc3)C[C@@H]21 | 2 | . | -1 | . | 0 | -14 | .
O=C(c1cc(COc2cccc3cnccc23)on1)N1CCCC(CCCO)C1 (centres undefined) | -10 | 91* | -30 | 100 | 7 | -101 | 83*
CCCCOC(=O)c1ccc(NC(=O)CN2C(=O)NC3(CCCCCC3)C2=O)cc1 | 4 | -1 | 8 | 96 | 0 | 8 | .
CCOC(=O)C1(Cc2cccc(OC)c2)CCN(Cc2ccc(C)s2)CC1 | -7 | 97* | -1 | 86 | 1 | 1 | 85*
S=C(NCc1ccco1)Nc1cccc(Cl)c1 | 4 | 60* | 0 | . | 0 | 6 | 73*
Cc1cccc(NC(=S)NCC(C)CSc2ccc(Cl)cc2)c1 (centres undefined) | 9 | 89* | -1 | 99 | 0 | -1 | 94*
Cc1ccc2nc(-c3cccc(S(=O)(=O)N(C)C)c3)cn2c1 | 3 | -1 | -22 | 111 | 0 | -52 | .
CN(CC(=O)Nc1ccc(C#N)cc1)Cc1ccc(Cl)cc1 | -6 | 2 | -1 | 102 | -1 | 6 | .
CC(=O)c1ccc(NC(=O)Nc2ccc3c(c2)N(C)C(=O)CS3)cc1 | 12 | 96* | 1 | 99 | 0 | -13 | 77*
CC(OC(=O)CCc1nc2ccccc2c(=O)[nH]1)C(=O)c1ccc(C(C)(C)C)cc1 (centres undefined) | 3 | 96* | 1 | 105 | -1 | -5 | 86*
S=C(NCc1cccnc1)Nc1ccc(Oc2ccccc2)cc1 | -2 | 69* | 4 | 89 | -1 | 2 | 60*
CCOC(=O)c1sc(NC(=O)c2cc(-c3ccc(C)cc3)nc3ccccc23)c(C#N)c1C | 15 | 88* | 1 | 93 | 0 | -12 | 78*
COc1cccc(C2CC(c3ccc(Br)cc3)=NN2C(=O)c2ccncc2)c1OC (centres undefined) | 3 | -1 | -1 | 101 | 1 | -12 | .
COc1ccc(-c2ccc(N3C(c4cc(OC)cc(OC)c4)=Cc4ccc(OC)cc4C3CC(C)=O)cc2)cc1 (centres undefined) | 10 | 1 | -2 | . | 0 | -10 | .
Cc1cc(CNC(=O)c2ccc3c(c2)OCO3)c2ccccc2n1 | 7 | 3 | -1 | 101 | 0 | -1 | .
COC(=O)[C@]12C[C@H](CC(=O)N3CCOCC3)C(=O)N(Cc3ccc4c(c3)OCO4)C1=C[C@H](COCc1ccccc1)O[C@@H]2C | 0 | . | -4 | . | 0 | -1 | .
